From PubChem BioAssay (NCI)
Compounds without any hit were thinned out: in the full panel of roughly 83,000, 20% have a hit.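 Assay: single dose, 48 h. Readout: percent growth (0 = no net growth; negative = cell death). Active: <10.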 Unmarked numbers belong to inactive results. The source made the active and inactive calls.

Experiments:
Assay in all cases: NCI-60 one-dose screen, 48 h (100 = growth as untreated, 0 = no growth, -100 = all killed)
Settings in all cases: 10 µM
[1] = test system: DU-145 prostate
[2] = test system: K-562 leukemia
[3] = test system: MALME-3M melanoma
[4] = test system: MDA-MB-231 breast
[5] = test system: RXF 393 renal
[6] = test system: SF-268 CNS
[7] = test system: SF-295 CNS
[8] = test system: SF-539 CNS
[9] = test system: UACC-257 melanoma
[10] = test system: M14 melanoma

| SMILES | growth [1] | growth [2] | growth [3] | growth [4] | growth [5] | growth [6] | growth [7] | growth [8] | growth [9] | growth [10] |
| --- | --- | --- | --- | --- | --- | --- | --- | --- | --- | --- |
| COc1cc(/C=C(\C#N)C(=O)c2ccccc2)ccc1OCc1ccccc1 | 102% | 120% | 86.1% | 94.6% | 100% | 93.2% | 103% | 99.9% | 106% | 97.5% |
| O=c1cc2oc3cc(O)c(O)cc3c(-c3ccccc3O)c-2cc1O | 86% | 54.1% | 105% | 81.9% | 60.1% | -1.76% (active) | 101% | 52.3% | 130% | 77.1% |
| CCCOC(=O)C(O)c1ccccc1 (configuration not stated) | 113% | 129% | 96.8% | 90% | 111% | 99.7% | 109% | 101% | 108% | 93.8% |
| CC(O)COc1ccc(-c2ccccc2)cc1 (configuration not stated) | 108% | 102% | 115% | 96.6% | 106% | 99.4% | 107% | 104% | 119% | 108% |
| CC1CCCC(CC(N)=O)CC1 (configuration not stated) | 117% | 94.3% | 107% | 103% | 117% | 104% | 89.4% | 98.4% | 104% | 108% |
| O=c1c2ccccc2c(Br)c(Br)c2ccccc12 | 114% | 52.6% | 94.7% | 115% | 48% | 110% | 99.4% | 98.6% | 66.2% | 5.89% (active) |
| Cn1cnc2nc(Cl)nc(Cl)c21 | -24% (active) | 25.5% | 55.6% | 20.9% | 30.6% | 22.1% | 16.3% | 2.85% (active) | 60% | -15.6% (active) |
| Cc1cc(Cc2cc(C)c(N)cc2N)c(N)cc1N | 105% | 101% | 95.2% | 83.9% | 103% | 90.9% | 104% | 103% | 85.3% | 101% |
| Cc1ccc(Cl)cc1NC(=O)N(C)CCO | 131% | 98.5% | 134% | 118% | 112% | 126% | 121% | 91.9% | 110% | 107% |
| O=C1C=C(Nc2ccc([N+](=O)[O-])cc2)c2ccccc2C1=O | 68.9% | 13.2% | 51.6% | 22.5% | 69.2% | 55.6% | 53.1% | 36.8% | 48.8% | 13.3% |
| C[N+](C)=c1ccc2nc3c(cc(Nc4ccccc4)c4ccccc43)oc-2c1 | 55.4% | 38.5% | 28.2% | 47% | 69.2% | 80.3% | 59.5% | 74.3% | 38.6% | 33.9% |
| CCCCN(CCCC)CCCO | 110% | 114% | 129% | 116% | 119% | 101% | 124% | 101% | 113% | 108% |
| CN1C(=O)CN2CCc3ccccc3C2c2cc(Cl)ccc21 (configuration not stated) | 119% | 92.6% | 94.3% | 93.6% | 93.7% | 103% | 105% | 89.4% | 112% | 97.2% |
| Oc1ccc(O)cc1 | 105% | 98.1% | 102% | 109% | 135% | 106% | 114% | 90.1% | 97.8% | 108% |
| COC1=CC(=O)c2nc(Cl)ccc2C1=O | 63% | 0.0099% (active) | 130% | -25.5% (active) | -53.9% (active) | 63.6% | 115% | 88.3% | -30.9% (active) | -5.38% (active) |
| O=c1[nH]c(O)c(/C=C2/C=Nc3ccccc32)[nH]1 | 99.3% | 86.1% | 125% | 89.6% | 103% | 82.1% | 125% | 91.5% | 101% | 99.4% |

| SMILES | growth [1] | growth [2] | growth [3] | growth [4] | growth [5] | growth [6] | growth [7] | growth [8] | growth [9] | growth [10] |
| --- | --- | --- | --- | --- | --- | --- | --- | --- | --- | --- |
| O=S(=O)(O)c1cc(O)c2c(N=Cc3ccccc3O)c(S(=O)(=O)O)ccc2c1 | 109% | 96.7% | 97.9% | 127% | 105% | 102% | 81.9% | 94.3% | 111% | 94.4% |
| O=C1C[C@H](c2ccccc2)[C@H](c2ccccc2)C1 | 121% | 111% | 89.6% | 99.1% | 111% | 105% | 108% | 103% | 107% | 103% |
| O=S(=O)(O)c1ccc(O)c2ccccc12 | 115% | 104% | 127% | 90.8% | 108% | 98.5% | 119% | 91.8% | 112% | 79.4% |
| CCOC(=O)C1OC1c1ccccc1 (configuration not stated) | 107% | 103% | 103% | 111% | 112% | 97.5% | 93.2% | 99.4% | 106% | 97.8% |
| NC(=S)CN1CCOCC1 | 107% | 97.7% | 110% | 106% | 115% | 102% | 131% | 111% | 117% | 120% |
| O=c1cc(-c2ccccc2)[nH]c(=S)[nH]1 | 104% | 96.2% | 83.5% | 103% | 108% | 92.1% | 188% | 102% | 109% | 102% |
| COC(=O)c1cccc(Br)c1 | 111% | 121% | 111% | 111% | 146% | 108% | 102% | 98.7% | 112% | 101% |
| Cc1cc(N)ccc1-c1ccc(N)cc1C | 110% | 106% | 120% | 106% | 108% | 103% | 99.2% | 93.8% | 80.7% | 94.7% |
| S=C1NCc2cncnc2N1 | 112% | 93% | 112% | 132% | 105% | 107% | 94.2% | 92.7% |  | 103% |
| COc1ccc(C(O)c2ccccc2)cc1 (configuration not stated) | 108% | 88.5% | 101% | 95.5% | 111% | 93.8% | 102% | 102% |  | 103% |
| CC1CC(O)C2C3(C)CCCC2(COC3=O)C12CCC1(CCOC1=O)O2 (configuration not stated) | 105% | 127% | 116% | 126% | 114% | 107% | 131% | 101% | 114% | 96.8% |
| CC1(C(=O)O)NC(C(=O)O)Cc2c1[nH]c1ccccc21 (configuration not stated) | 110% | 96.9% | 90.5% | 104% | 110% | 113% | 90.2% | 105% | 87.6% | 96.7% |
| COc1ccccc1N=Nc1c(O)ccc2cc(S(=O)(=O)O)ccc12 | 111% | 98.1% | 109% | 93.2% | 104% | 96.5% | 94.2% | 103% | 95.8% | 99.7% |
| COc1cc2cc(OC(C)=O)c3cc4c(cc3c2c(OC)c1OC)OCO4 | 98.8% | 107% | 98.4% | 108% | 94.6% | 97.9% | 93% | 103% | 105% | 96.5% |
| O=C(Cc1ccc(OCc2ccccc2)cc1)NCc1ccc2c(c1)OCO2 | 84.6% | 27.6% | 46.6% | 82.8% | 105% | 68.9% | -16.6% (active) | 93.7% |  | 61.9% |
| N#Cc1c(N)sc(=S)c2c1CCCC2 | 113% | 113% | 119% | 111% | 118% | 104% | 110% | 110% | 110% | 116% |
